Measurements as given in PubChem BioAssay.
Calls of active or inactive are those of the source. No rule for the calls is given here.

test system: Botulinum neurotoxin type F light chain protease (Clostridium botulinum); test: Clostridium botulinum type F light chain protease inhibitors, microsphere substrate cleavage, validation (AID 588459); conditions: multiplex microsphere protease substrate cleavage assay, flow cytometry; at 10 µM; hits give high values

| Compound | inhibition |
| --- | --- |
| O=C(N1CCCCC1)C1(c2ccccc2)CCOCC1 | 1.7% (inactive) |
| COc1cccc(C2CC(=O)C3=C(C2)Nc2ccccc2N(C(=O)CCC(=O)O)C3c2ccc(F)cc2)c1 (configuration not stated) | 1.3% (inactive) |
| Cc1cc(Cl)cc2c1NC(=O)[C@]21[C@@H]2C(=O)N(Cc3ccccc3)C(=O)[C@@H]2[C@@H]2CCCN21 | 2.1% (inactive) |
| COc1ccccc1NC(=O)N1CCc2[nH]c3ccc(Cl)cc3c2C1 | 6.8% (inactive) |
| NC(=O)c1cnccn1 | 0.4% (inactive) |
| CCCCOn1c(C)c(C(C)=O)c2c3no[n+]([O-])c3ccc21 | 1.9% (inactive) |
| CN/C(=C/[N+](=O)[O-])NCCSCc1ccc(CN(C)C)o1 | 0.1% (inactive) |
| O=C(NCCc1ccccc1)C1CCN(C2CCN(Cc3ccco3)CC2)CC1 | -0.8% (inactive) |
| NC12CC3CC(CC(C3)C1)C2 | -1.1% (inactive) |
| CCC1CCc2c(sc(NC(=O)c3cccnc3)c2C(N)=O)C1 (configuration not stated) | -4.8% (inactive) |
| COc1cc(C(=O)Nc2ccc(N(C)C)cc2)c([N+](=O)[O-])cc1OC | -2.4% (inactive) |
| Cc1cccc(N2C(=O)C3C(c4ccccc4)OC4(C(=O)c5ccccc5C4=O)C3C2=O)c1 (configuration not stated) | 4.6% (inactive) |
| Nc1cccc(C(=O)O)c1 | -0.6% (inactive) |
| CC(N=C(NC#N)Nc1ccncc1)C(C)(C)C (configuration not stated) | 0.4% (inactive) |
| Cc1ccc2c(c1)c(=O)c1c3n2CCN(C(=O)CCl)C3CC1 (configuration not stated) | -11.4% (inactive) |
| NS(=O)(=O)c1cc2c(cc1C(F)(F)F)NCNS2(=O)=O | 0.5% (inactive) |
| CCN(CC)CC#CCOC(=O)C(O)(c1ccccc1)C1CCCCC1 (configuration not stated) | -1.7% (inactive) |
